Data: publication PMC3218832

What was measured:
Assay in all cases: protein binding microarray; high values mean tight binding
Conditions in all cases: dsDNA, one strand shown
[1] = molecular target: RELARELA (p65 homodimer) (Homo sapiens, UniProt Q04206 1-307)
[2] = molecular target: p50p50 homodimer (Homo sapiens, UniProt P19838 7-356)
[3] = molecular target: T1, p52p52 homodimer (Homo sapiens, UniProt Q00653 4-332)
T1 sequence: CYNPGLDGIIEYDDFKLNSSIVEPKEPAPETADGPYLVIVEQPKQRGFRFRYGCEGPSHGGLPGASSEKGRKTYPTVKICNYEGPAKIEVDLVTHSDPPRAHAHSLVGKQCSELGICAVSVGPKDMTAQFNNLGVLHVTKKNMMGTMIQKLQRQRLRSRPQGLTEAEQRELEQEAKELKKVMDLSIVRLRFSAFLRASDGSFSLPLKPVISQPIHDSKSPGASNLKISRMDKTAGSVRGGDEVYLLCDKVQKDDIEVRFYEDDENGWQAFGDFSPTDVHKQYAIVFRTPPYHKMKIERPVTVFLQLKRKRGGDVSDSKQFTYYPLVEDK

[4] = molecular target: RELA (p65) subunit of heterodimer;p50 subunit (Homo sapiens;Homo sapiens, UniProt Q04206;P19838 1-307;7-356)
Chain of RELA (p65) subunit of heterodimer;p50 subunit (Q04206 1-307, chain 1 of 2): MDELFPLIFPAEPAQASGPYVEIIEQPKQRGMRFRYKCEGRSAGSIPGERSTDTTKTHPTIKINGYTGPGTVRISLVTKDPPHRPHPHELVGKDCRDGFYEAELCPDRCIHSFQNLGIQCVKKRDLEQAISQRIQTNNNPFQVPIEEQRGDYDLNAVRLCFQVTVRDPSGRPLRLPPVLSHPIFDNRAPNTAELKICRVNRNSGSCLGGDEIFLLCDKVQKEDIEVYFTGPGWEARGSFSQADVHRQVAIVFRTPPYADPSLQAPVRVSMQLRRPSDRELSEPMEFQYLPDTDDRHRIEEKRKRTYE
Chain of RELA (p65) subunit of heterodimer;p50 subunit (P19838 7-356, chain 2 of 2): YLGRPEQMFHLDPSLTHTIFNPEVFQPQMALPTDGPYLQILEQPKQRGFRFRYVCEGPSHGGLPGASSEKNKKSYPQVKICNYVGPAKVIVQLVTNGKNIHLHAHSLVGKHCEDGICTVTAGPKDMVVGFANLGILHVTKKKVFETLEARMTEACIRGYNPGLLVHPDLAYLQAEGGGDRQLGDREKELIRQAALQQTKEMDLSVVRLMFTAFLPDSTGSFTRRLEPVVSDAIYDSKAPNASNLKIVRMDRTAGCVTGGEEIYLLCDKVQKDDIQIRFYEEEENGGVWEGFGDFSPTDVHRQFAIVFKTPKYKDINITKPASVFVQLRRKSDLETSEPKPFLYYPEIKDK

[5] = molecular target: RELA (p65) subunit of heterodimer;p52 subunit (Homo sapiens;Homo sapiens, UniProt Q04206;Q00653 1-307;4-332)
[6] = molecular target: RELB subunit;p50 subunit (Homo sapiens;Homo sapiens, UniProt Q01201;P19838 120-401;7-356)
[7] = molecular target: T2, RELB subunit;p52 subunit (Homo sapiens;Homo sapiens, UniProt Q01201;Q00653 120-401;4-332)
T2 sequence 1: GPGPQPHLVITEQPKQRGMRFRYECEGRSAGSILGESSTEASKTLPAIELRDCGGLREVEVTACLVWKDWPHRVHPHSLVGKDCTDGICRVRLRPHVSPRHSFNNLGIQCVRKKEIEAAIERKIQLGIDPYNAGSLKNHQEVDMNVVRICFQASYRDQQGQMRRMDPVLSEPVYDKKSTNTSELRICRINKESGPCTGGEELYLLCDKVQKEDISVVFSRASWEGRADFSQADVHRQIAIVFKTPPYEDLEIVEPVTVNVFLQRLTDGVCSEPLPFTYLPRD
T2 sequence 2: T1 sequence

[8] = molecular target: C-Rel subunit;p50 subunit (Homo sapiens;Homo sapiens, UniProt Q04864;P19838 1-285;7-356)
[9] = molecular target: T3, C-Rel subunit;p52 subunit (Homo sapiens;Homo sapiens, UniProt Q04864;Q00653 1-285;4-332)
T3 sequence 1: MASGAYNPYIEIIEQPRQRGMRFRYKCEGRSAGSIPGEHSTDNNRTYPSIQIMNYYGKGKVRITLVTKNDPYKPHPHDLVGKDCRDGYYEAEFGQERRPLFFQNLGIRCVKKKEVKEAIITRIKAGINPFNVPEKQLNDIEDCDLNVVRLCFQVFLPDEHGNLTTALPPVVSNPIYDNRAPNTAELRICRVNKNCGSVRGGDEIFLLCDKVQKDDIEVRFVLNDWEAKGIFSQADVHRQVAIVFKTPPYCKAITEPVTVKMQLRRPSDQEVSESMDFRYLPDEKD
T3 sequence 2: T1 sequence

Chain of RELARELA (p65 homodimer) (Q04206 1-307): as the sequence (Q04206 1-307, chain 1 of 2) above
Chain of p50p50 homodimer (P19838 7-356): as the sequence (P19838 7-356, chain 2 of 2) above

Sequence	binding signal [1] [z-score]	binding signal [2] [z-score]	binding signal [3] [z-score]	binding signal [4] [z-score]	binding signal [5] [z-score]	binding signal [6] [z-score]	binding signal [7] [z-score]	binding signal [8] [z-score]	binding signal [9] [z-score]
AGAATGCTCCC	-0.506	-0.551	-0.418	-0.467	-0.621	-0.576	-0.823	-0.92	-0.456
AGGGACGTCCT	0.554	0.528	1.06	0.549	0.923	0.448	0.709	0.177	0.67
CAAAAACCCCT	1.05	1.47	2.66	1.84	2.09	2.09	2.18	1.37	2.28
GGGGTGATCCC	0.248	0.402	1.59	0.62	1.16	0.387	0.685	0.527	0.91
AAAATAACCCC	0.617	1.07	1.26	1.03	1.24	0.895	1.14	0.682	1.16
AGGGTGGTCCC	-0.0899	0.541	0.435	0.249	0.357	0.251	0.266	0.364	0.427
CAAGGGTCCCT	-0.447	0.337	0.26	-0.269	0.0513	0.363	0.276	-0.315	-0.166
CGGTAAACCCT	0.285	-0.188	0.217	-0.158	0.0419	-0.151	-0.0534	-0.122	0.186
CGGAAATCCCT	2.44	1.09	1.3	1.35	1.25	0.939	1.47	1.21	1.56
CGATTGACCCC	-0.827	-0.753	-0.367	-0.579	-0.288	-0.398	-0.411	-0.541	-0.184
AAGATAATCCT	-0.605	-1.55	-0.666	-1.04	-0.884	-1.14	-0.91	-1.26	-0.848
GGATAATCCCC	1.81	1.26	2.24	2.07	1.79	1.79	1.9	1.51	1.45
CAATTCGTCCC	0.717	0.108	0.533	-0.0179	0.123	0.362	0.547	0.479	0.00577
GAGAATGTCCT	0.673	-1.23	-0.437	-0.682	-0.739	-1.01	-0.926	-0.737	-0.678
GAGAATTCCCT	1.81	1.39	2.1	1.68	1.6	1.65	1.74	1.43	1.33
